Assay outcomes (PubChem BioAssay)
A selection: hits, their analogues and other compounds. The true share with any hit is near 7.5%.
SMN2 splice up: increases expression of the SMN2 splice variant; Potency, µM (top dose mostly 46.1 µM), for inactives: at the top dose activity change, positive = activation, most hits filed as activators; AID 1458; HEK293 SMN2-luciferase splicing reporter, luminescence, 30-36 h; actives 2.8% (n = 210,000); also: % of control where 0% means no effect; nearly all actives have a fitted effect of over 55% in size
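HEK293 cells carry an SMN2 […]–luciferase reporter in which exon 7 inclusion puts luciferase in frame. Cells were plated 10-12 h before compound addition, then incubated 30-36 h at 37C. ONE-Glo luminescence was read; sodium butyrate at 4.5 mM final served as control.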
Rab9 prom act: activates the Rab9 promoter | Huh7 Rab9 promoter-luciferase reporter, luminescence, 24 h | Potency, µM (top dose mostly 9.22 µM), without a hit: at the top dose activation, negative = inhibition, most hits filed as activators | actives 2.8% (n = 320,000); also: % of control where 0% means no effect; nearly all actives have a fitted effect of over 60% in size
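Promoter activation is measured as luciferase luminescence in Huh7 cells stably transfected with a Rab9 promoter–luciferase construct, following 24 h compound exposure at 37 °C and 10 min reagent incubation at ambient temperature.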
ELG1 genotoxic: induces genotoxicity in HEK293T cells with luciferase-tagged ELG1; HEK293T ELG1-luciferase reporter, luminescence, 16 h; AID 504466; actives 1.3% (n = 330,000); Potency, µM (top dose mostly 46 µM), for inactives: top-dose activity change, positive = activation, usual class: activators; also: % of control where 0% means no effect; nearly all actives have a fitted effect of over 60% in size
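Step 1: seed 2,000 HEK293T ELG1-luciferase cells per well. Step 2: add compound or DMSO, incubate 16 hr at 37 °C. Step 3: ONE-Glo, 30 min at room temperature, read luminescence.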
NPC1 prom act: activators of NPC1 promoter; Huh7 NPC1 promoter luciferase reporter, 24 h; actives 2.4% (n = 320,000); Potency, µM (doses to about 9.22 µM), inactives show at the top dose activation, most hits filed as activators; AID 485313; also: % of control where 0% means no effect; nearly all actives have a fitted effect of over 60% in size
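Luminescence from an NPC1 promoter-driven luciferase reporter in stably transfected Huh7 cells was measured after 24 h compound treatment at 37 °C, followed by 10 min ambient incubation with luciferase detection reagent.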
KinaseGlo FLuc: counter-screen: inhibitors of Kinase-Glo firefly luciferase | Q27757 | Kinase-Glo luciferase, ATP luminescence, 8 min | Potency, µM (top dose mostly 38.3 µM), for inactives: at the top dose activity change, negative = inhibition, hits mostly inhibitors | actives 0.28% (n = 200,000) | AID 1379; also: % is scaled to controls: 0 for no effect and ±100 for the full control effect; nearly all actives have a fitted effect of over 60% in size
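Compound is pinned into ATP-containing buffer (10 uM ATP, imidazole pH 7.2, 7 mM MgCl2). Kinase-Glo luciferase reagent is then added. Light output is recorded following an 8-min room-temperature incubation.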
FLuc modulator: inhibits or activates purified firefly luciferase, miR-21 counter-screen; purified FLuc, Km substrates, luminescence inhibition; actives 6.9% (n = 360,000); AID 588342; Potency, µM (top dose mostly 57.5 µM), inactives show at the highest dose activity change, negative = inhibition, most hits filed as inhibitors; P08659;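 also: plate controls were vehicle for no effect and reference inhibitor for full effect; nearly all actives have a fitted effect of over 55% in size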
Target sequence (P08659 whole entry, looked up): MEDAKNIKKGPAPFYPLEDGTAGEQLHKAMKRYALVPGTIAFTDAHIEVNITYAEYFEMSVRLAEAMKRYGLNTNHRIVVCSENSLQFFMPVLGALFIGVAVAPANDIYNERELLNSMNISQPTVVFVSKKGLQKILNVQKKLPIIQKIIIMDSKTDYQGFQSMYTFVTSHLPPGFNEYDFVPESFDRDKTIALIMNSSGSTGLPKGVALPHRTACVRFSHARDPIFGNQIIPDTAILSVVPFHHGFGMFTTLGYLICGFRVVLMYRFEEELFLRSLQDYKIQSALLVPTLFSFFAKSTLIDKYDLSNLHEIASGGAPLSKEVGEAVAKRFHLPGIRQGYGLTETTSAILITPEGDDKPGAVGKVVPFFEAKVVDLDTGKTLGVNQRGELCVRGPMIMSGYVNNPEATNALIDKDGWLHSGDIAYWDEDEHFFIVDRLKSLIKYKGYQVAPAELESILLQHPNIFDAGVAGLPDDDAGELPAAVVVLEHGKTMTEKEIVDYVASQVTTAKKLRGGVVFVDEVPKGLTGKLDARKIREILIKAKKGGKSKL
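Purified P. pyralis luciferase (10nM final) with 10uM D-luciferin and 10uM ATP (Km levels) in 50mM Tris acetate pH 7.5, 10mM Mg acetate, 0.01% Tween-20, 0.05% BSA; qHTS 6-point titration, ~60 µM downward; luminescence read.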
Active calls of the source: *; ? = inconclusive; / = no result given; [ ] = dose if it differs, or a comment. Calls follow the shape of the dose curve; as a rule, active = well fitted curve in the direction sought with a large enough effect; inconclusive = small, poorly fitted or top-dose-only effect, or another doubt; inactive = no such curve, though single readings can be large; an effect the other way counts as inactive or inconclusive. Potency is read from the fitted curve at half-maximal effect.

SMILES	SMN2 splice up	Rab9 prom act	ELG1 genotoxic	NPC1 prom act	KinaseGlo FLuc	FLuc modulator
O=C(Nc1cccc(C(F)(F)F)c1)C1CCCN(c2ncccn2)C1 (stereo unspecified)	-25%	0%	-5%	-5%	-1%	1%
COc1ccc(-c2cc(C(=O)Nc3c(C)n(C)n(-c4ccccc4)c3=O)c3ccccc3n2)cc1	/	-1%	-21%	-9%	/	15µM*
CCOc1ccc(OCc2ccc(C(=O)NCc3cccnc3)o2)cc1	-32%	20%	1%	20%	-2%	-8%
COc1ccc(-c2cc3nc4n(c(=O)c3s2)CCCCC4)cc1	/	0.71µM*	2.6µM*	0.63µM*	/	1.3µM*
O=S(=O)(c1ccc(Cl)c(NC(=S)N/N=C/c2ccc(O)cc2)c1)N1CCOCC1	-63%	1%	-6%	-7%	-1%	17µM*
Cc1ccc(NC(=O)c2ccc(NS(=O)(=O)c3cccc4cccnc34)cc2)cc1	/	-3%[1.84 µM]	-2%	-4%	/	17µM*
Cc1ccccc1OCC(=O)N(Cc1ccc(N(C)C)cc1)CC1CCCO1 (stereo unspecified)	-14%	/	/	/	/	-11%
CCN(CC)CCCCNC(=O)c1ccc(Cc2nc3ccccc3[nH]2)cc1	/	/	/	/	-4%	/
COc1ccc(NS(=O)(=O)c2cccc(C(=O)N/N=C/c3ccc(O)cc3)c2)cc1	23%	0%	6%	-4%	5%	2%
NC(=O)c1ccccc1NS(=O)(=O)c1cccs1	/	-2%	-1%	-1%	3%	4%
CSc1ncccc1C(=O)OCc1ccccc1F	28%	28%	16%	?	-10%	15µM*
CC1CCN(C(=O)CSc2nc(-c3ccc(C(C)C)cc3)no2)CC1	/	/	/	/	/	3.4µM*
c1ccc(CNc2nc3ccccc3[nH]2)cc1	?	?	?	15%	8%	6.7µM*
C/C(=C/CCC(C)(O)C1CC[C@@]2(C)[C@@H]3CC=C4[C@@H](CC[C@H](O[C@H]5O[C@@H](CO)[C@H](O)[C@@H](O)[C@@H]5O)C4(C)C)[C@]3(C)C(=O)C[C@]12C)CO[C@@H]1O[C@H](CO)[C@@H](O)[C@H](O)[C@H]1O (stereo partly specified)	/	/	3%	/	/	/
Cc1ccc(/C=C2/CCc3c([nH]c4ccccc34)C2=O)cc1	6.3µM*	0.45µM*	?	0.5µM*	-6%	0.76µM*
Cc1[nH]c2ccc(C(=O)Nc3ccncc3)cc2c1C	/	5%	-2%	-1%	/	17µM*
Cc1ccc(C)c(NS(=O)(=O)c2ccc(NC(=O)CSc3ccc(Cl)cc3)cc2)c1	-15%	0%	-4%	3%	-1%	6%
COc1ccc(C2=C3C(=O)OCC3Cc3ncn(Cc4ccccc4)c32)cc1 (stereo unspecified)	/	0%	6%	5%	/	3%
Cc1csc2c(N3CCN(C(=O)Nc4ccc(OC(F)(F)F)cc4)CC3)ncnc12	/	1%	-10%	-1%	/	-20%
COc1ccc(-c2nnc(SCC(=O)NC3CCCCC3)n2N)cc1	/	-3%	0%	-1%	/	3%
O=C(CSc1ncnc2c1nnn2-c1ccc(F)cc1)NCc1ccco1	-10%	-3%	0%	-4%	0%	-16%
CC(C)CCN1CCNC(=O)C1CC(=O)N(C)CCCN1CCOCC1 (stereo unspecified)	/	0%	1%	-1%	/	0%
CC(NC(=O)c1ccc(NC(=O)c2nsc3ccccc23)cc1)c1ccccc1 (stereo unspecified)	/	/	/	/	/	3µM*
COCCCn1c(SCC(=O)OC2CCCCC2)nnc1-c1cccs1	-5%	7%	-1%	0%	0%	19µM*
Cc1nc(N)sc1C(=O)N/N=C/c1c[nH]c2ccccc12	15%	0%	8.2µM*	25%	-6%	19µM*
O=C(/C=C/c1cn(-c2ccccc2)nc1-c1cccs1)NCCN1CCOCC1	/	-1%	-9%	0%	/	19µM*
CCC(Oc1ccc(Br)cc1)C(=O)N1CCN(c2ncccn2)CC1 (stereo unspecified)	/	5%	-10%	-1%	/	3%
